{
  "source": "the supplement of paper PMC3414501",
  "key": {"[1]": {"system": "S. cerevisiae AD1-9 (efflux-pump deficient), vegetative growth in YPD", "assay": "growth sensitivity score (doubling time z-score vs DMSO controls); higher = slower growth, strongly negative scores also mark growth inhibition (complete suppression), active = hit call of the paper", "method_in_brief": "(§1)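 Optical density of Saccharomyces cerevisiae cultures in microtiter plates was followed every 15 min for 24 hours after seeding at an OD600 of 0.065. Eight solvent-only wells were run per experiment. Growth sensitivity scores were found by subtracting the solvent-only mean from the compound mean and dividing by the solvent-only standard deviation.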"}, "[2]": {"system": "S. cerevisiae BY4741 (wild-type), vegetative growth in YPD", "assay": "growth sensitivity score (doubling time z-score vs DMSO controls); higher = slower growth, strongly negative scores also mark growth inhibition (complete suppression), active = hit call of the paper", "method_in_brief": "as §1"}, "[3]": {"system": "S. cerevisiae SK1 pCDA2-eGFP (USY613), sporulating", "assay": "CDA2-GFP sporulation assay sensitivity score (z-score vs DMSO controls); higher = stronger inhibition of sporulation, active = hit call of the paper"}, "[4]": {"conditions": "stock concentration (mM, diluted 1:100): 10"}, "[5]": {"conditions": "stock concentration (mM, diluted 1:100): 8.7"}, "[6]": {"conditions": "stock concentration (mM, diluted 1:100): 9.7"}, "[7]": {"conditions": "stock concentration (mM, diluted 1:100): 11.3"}, "[8]": {"conditions": "stock concentration (mM, diluted 1:100): 7.6"}, "[9]": {"conditions": "stock concentration (mM, diluted 1:100): 10.1"}},
  "note": "Structures can show the parent of a compound that is named as a salt.",
  "data": [
    {"compound": "CN1C(=O)COc2c(C(=O)NC3CN4CCC3CC4)cc(Cl)cc21", "note": "(stereo unspecified) [Azasetron];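 as to CDA2-GFP sporulation assay sensitivity score (z-score vs DMSO controls): active if sensitivity score above 5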", "values": [
      {"measurement": "growth sensitivity score", "setting": "[1]; [4]", "result": "-0.58 (inactive)"},
      {"measurement": "growth sensitivity score", "setting": "[2]; [4]", "result": "-0.56 (inactive)"}
    ]},
    {"compound": "CCN(C(C)=O)c1cccc(-c2ccnc3c(C#N)cnn23)c1", "note": "[Zaleplon]", "values": [
      {"measurement": "CDA2-GFP sporulation assay sensitivity score", "setting": "[3]; [4]", "result": "6.36 (inactive)"},
      {"measurement": "growth sensitivity score", "setting": "[1]; [4]", "result": "-0.13 (inactive)"},
      {"measurement": "growth sensitivity score", "setting": "[2]; [4]", "result": "-0.43 (inactive)"}
    ]},
    {"compound": "CC(NC(C)(C)C)C(=O)c1cccc(Cl)c1", "note": "(stereo unspecified) [Bupropion hydrochloride]", "values": [
      {"measurement": "CDA2-GFP sporulation assay sensitivity score", "setting": "[3]; [5]", "result": "3.2 (inactive)"},
      {"measurement": "growth sensitivity score", "setting": "[1]; [5]", "result": "-0.08 (inactive)"},
      {"measurement": "growth sensitivity score", "setting": "[2]; [5]", "result": "-0.87 (inactive)"}
    ]},
    {"compound": "COC(=O)N1CCN(C(=O)Cc2ccc(Cl)c(Cl)c2)C(CN2CCCC2)C1", "note": "(stereo unspecified)", "values": [
      {"measurement": "CDA2-GFP sporulation assay sensitivity score", "setting": "[3]; [4]", "result": "3.34 (inactive)"},
      {"measurement": "growth sensitivity score", "setting": "[1]; [4]", "result": "-1.16 (inactive)"},
      {"measurement": "growth sensitivity score", "setting": "[2]; [4]", "result": "-1.35 (inactive)"}
    ]},
    {"compound": "CN1C(=O)CN=C(c2ccccc2)c2cc([N+](=O)[O-])ccc21", "note": "[Nimetazepam]", "values": [
      {"measurement": "CDA2-GFP sporulation assay sensitivity score", "setting": "[3]; [4]", "result": "-0.53 (inactive)"},
      {"measurement": "growth sensitivity score", "setting": "[1]; [4]", "result": "0.79 (inactive)"},
      {"measurement": "growth sensitivity score", "setting": "[2]; [4]", "result": "-0.45 (inactive)"}
    ]},
    {"compound": "CC(C)CC(N(C)C)C1(c2ccc(Cl)cc2)CCC1", "note": "(stereo unspecified) [Sibutramine hydrochloride]", "values": [
      {"measurement": "CDA2-GFP sporulation assay sensitivity score", "setting": "[3]; [4]", "result": "8.57 (inactive)"},
      {"measurement": "growth sensitivity score", "setting": "[1]; [4]", "result": "6.62 (active)"},
      {"measurement": "growth sensitivity score", "setting": "[2]; [4]", "result": "1.85 (inactive)"}
    ]},
    {"compound": "CN1CCC(c2ccc(F)cc2)C(COc2ccc3c(c2)OCO3)C1", "note": "(stereo unspecified) [Methyl paroxetine]", "values": [
      {"measurement": "CDA2-GFP sporulation assay sensitivity score", "setting": "[3]; [6]", "result": "0.37 (inactive)"},
      {"measurement": "growth sensitivity score", "setting": "[1]; [6]", "result": "35 (active)"},
      {"measurement": "growth sensitivity score", "setting": "[2]; [6]", "result": "2.48 (active)"}
    ]},
    {"compound": "C[C@]12CCC(=O)C=C1CC[C@@H]1[C@@H]2CC[C@@]2(C)[C@H]1CC[C@]2(C)O", "note": "[Methyltestosterone]", "values": [
      {"measurement": "CDA2-GFP sporulation assay sensitivity score", "setting": "[3]; [4]", "result": "3.87 (inactive)"},
      {"measurement": "growth sensitivity score", "setting": "[1]; [4]", "result": "32.3 (active)"},
      {"measurement": "growth sensitivity score", "setting": "[2]; [4]", "result": "3.83 (active)"}
    ]},
    {"compound": "CC(C)CC(N(C)C)C1(c2ccc(Cl)cc2)CCC1", "note": "(stereo unspecified) [Sibutramine]", "values": [
      {"measurement": "CDA2-GFP sporulation assay sensitivity score", "setting": "[3]; [7]", "result": "3.27 (inactive)"},
      {"measurement": "growth sensitivity score", "setting": "[1]; [7]", "result": "5.47 (active)"},
      {"measurement": "growth sensitivity score", "setting": "[2]; [7]", "result": "3.69 (active)"}
    ]},
    {"compound": "C[C@]12Cc3c[nH]nc3C[C@@H]1CC[C@@H]1[C@@H]2CC[C@@]2(C)[C@H]1CC[C@]2(C)O", "note": "[Stanozolol]", "values": [
      {"measurement": "CDA2-GFP sporulation assay sensitivity score", "setting": "[3]; [4]", "result": "-4.38 (inactive)"},
      {"measurement": "growth sensitivity score", "setting": "[1]; [4]", "result": "9.25 (active)"},
      {"measurement": "growth sensitivity score", "setting": "[2]; [4]", "result": "1.13 (inactive)"}
    ]},
    {"compound": "NC(=O)C[S+]([O-])C(c1ccccc1)c1ccccc1", "note": "(stereo unspecified) [Modafinil]", "values": [
      {"measurement": "CDA2-GFP sporulation assay sensitivity score", "setting": "[3]; [4]", "result": "-0.48 (inactive)"},
      {"measurement": "growth sensitivity score", "setting": "[1]; [4]", "result": "-1.24 (inactive)"},
      {"measurement": "growth sensitivity score", "setting": "[2]; [4]", "result": "-1.13 (inactive)"}
    ]},
    {"compound": "CN1CC[C@]23CCCC[C@H]2[C@H]1Cc1ccc(O)cc13", "note": "[Levorphanol tartrate]", "values": [
      {"measurement": "CDA2-GFP sporulation assay sensitivity score", "setting": "[3]; [8]", "result": "-2.67 (inactive)"},
      {"measurement": "growth sensitivity score", "setting": "[1]; [8]", "result": "-1.11 (inactive)"},
      {"measurement": "growth sensitivity score", "setting": "[2]; [8]", "result": "-0.24 (inactive)"}
    ]},
    {"compound": "N=C(NCc1ccc(Cl)cc1)SCCCc1c[nH]cn1", "note": "[Clobenpropit]", "values": [
      {"measurement": "CDA2-GFP sporulation assay sensitivity score", "setting": "[3]; [4]", "result": "1.25 (inactive)"},
      {"measurement": "growth sensitivity score", "setting": "[1]; [4]", "result": "0.21 (inactive)"},
      {"measurement": "growth sensitivity score", "setting": "[2]; [4]", "result": "0.09 (inactive)"}
    ]},
    {"compound": "Oc1ccc2c3c1O[C@H]1[C@@H](O)CC[C@@]4(O)[C@@H](C2)N(CC2CCC2)CC[C@]314", "note": "[Nalbuphine]", "values": [
      {"measurement": "CDA2-GFP sporulation assay sensitivity score", "setting": "[3]; [4]", "result": "-0.4 (inactive)"},
      {"measurement": "growth sensitivity score", "setting": "[1]; [4]", "result": "-1.74 (inactive)"},
      {"measurement": "growth sensitivity score", "setting": "[2]; [4]", "result": "-0.96 (inactive)"}
    ]},
    {"compound": "CCCN1C[C@H](CSC)C[C@@H]2c3cccc4[nH]cc(c34)C[C@H]21", "note": "[Pergolide mesylate]", "values": [
      {"measurement": "growth sensitivity score", "setting": "[1]; [4]", "result": "3.13 (active)"},
      {"measurement": "growth sensitivity score", "setting": "[2]; [4]", "result": "2.05 (active)"}
    ]},
    {"compound": "CC(C)[C@]12O[C@H]1[C@@H]1O[C@]13[C@]1(O[C@H]1C[C@H]1C4=C(CC[C@@]13C)C(=O)OC4)[C@@H]2O", "note": "[Triptolide]", "values": [
      {"measurement": "CDA2-GFP sporulation assay sensitivity score", "setting": "[3]; [4]", "result": "-1.02 (inactive)"},
      {"measurement": "growth sensitivity score", "setting": "[1]; [4]", "result": -2.17},
      {"measurement": "growth sensitivity score", "setting": "[2]; [4]", "result": "-0.92 (inactive)"}
    ]},
    {"compound": "COc1ccc2[nH]cc(C3=CCNCC3)c2c1", "values": [
      {"measurement": "growth sensitivity score", "setting": "[1]; [9]", "result": -2.3},
      {"measurement": "growth sensitivity score", "setting": "[2]; [9]", "result": "-0.36 (inactive)"}
    ]},
    {"compound": "C[N+]1(CCC(C(N)=O)(c2ccccc2)c2ccccc2)CCCCC1", "note": "[Fenpiverinium bromide]", "values": [
      {"measurement": "CDA2-GFP sporulation assay sensitivity score", "setting": "[3]; [9]", "result": "0.3 (inactive)"},
      {"measurement": "growth sensitivity score", "setting": "[1]; [9]", "result": "-1.25 (inactive)"},
      {"measurement": "growth sensitivity score", "setting": "[2]; [9]", "result": "-1.06 (inactive)"}
    ]}
  ]
}
